14 compounds from PubChem BioAssay (NCI) can be followed below.

The structures appear in SMILES notation. Compounds without any hit were thinned out: in the full panel of roughly 83,000, 20% have a hit.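 Note: values are percent growth. 100 is the growth of untreated cells, values between 100 and 0 indicate rising inhibition; between -100 and 0 indicates cell death.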 A number with no mark means an inactive call. Active and inactive are the calls of the source. How the source made its calls: active means growth percent below 10; inactive means the rest.

Some test systems named below: T-47D breast; BT-549 breast; MDA-MB-435 melanoma; SW-620 colon; MCF7 breast; HCT-116 colon; HCC-2998 colon; KM12 colon.
Holding throughout (test): NCI-60 one-dose screen, 48 h (100 = growth as untreated, 0 = no growth, -100 = all killed)
Common to all, as to conditions: 10 µM unless noted

Consider `COCc1nc(NS(=O)(=O)c2ccc(N)cc2)nc(C)c1Br`, for which the growth with T-47D breast is 96.1%; in the experiment with BT-549 breast, 106%; with MDA-MB-435 melanoma, 107%; in the experiment with SW-620 colon it was 103%; in the experiment with MCF7 breast, 103%; with HCT-116 colon, 94.3%. The growth is 97.1% in the experiment with HCC-2998 colon and 107% in the experiment on KM12 colon.
On to `COc1ccc(/C=N/NC(N)=S)c(OC)n1`, for which the growth in the experiment on T-47D breast is 80%; in the experiment on BT-549 breast, 102%; with MDA-MB-435 melanoma, 101%; in the experiment on SW-620 colon it was 108%; with MCF7 breast, 93.6%; in the experiment with HCT-116 colon, 99.2%. Also, the growth is 115% in the experiment with HCC-2998 colon and 102% with KM12 colon.
For `N/N=C(\C(=N\N)c1ccccc1)c1ccccc1`, the growth was 93% in the experiment on T-47D breast; 88% with BT-549 breast; 103% in the experiment with MDA-MB-435 melanoma; 101% in the experiment on SW-620 colon; 90% in the experiment with MCF7 breast; 101% with HCT-116 colon. For the same compound, the growth is 99.8% with HCC-2998 colon and 105% in the experiment on KM12 colon.
As for `Oc1c(C(Nc2ccccc2Br)c2ccccc2)ccc2cccnc12` (configuration not stated), the growth with T-47D breast was 29.9%; in the experiment on BT-549 breast, 28.3%; in the experiment with MDA-MB-435 melanoma, 35.7%; in the experiment on SW-620 colon it was 33.7%; in the experiment with MCF7 breast, 21%; in the experiment with HCT-116 colon, 20%. The figures for the growth with HCC-2998 colon and in the experiment on KM12 colon were 30.1% and 32.3%, respectively.
Consider `Cc1ccc([C@H]2c3[nH]c4ccccc4c3C[C@H]3C(=O)N(CCCCCCC(=O)NO)CC(=O)N23)cc1`, for which the growth with T-47D breast was 19.5%; in the experiment with BT-549 breast, 68%; in the experiment with MDA-MB-435 melanoma, 38.3%; with SW-620 colon it was 36.5%; in the experiment on MCF7 breast it was 35.5%; with HCT-116 colon it was 15.8%. Besides, the growth is 55.6% with HCC-2998 colon and 48.2% with KM12 colon.
For the compound `CCOC(=O)CCN(CCC(=O)OCC)c1ccccc1`, the growth in the experiment with T-47D breast was 95.7%; in the experiment on BT-549 breast, 97.9%; in the experiment on MDA-MB-435 melanoma it was 124%; in the experiment on SW-620 colon, 103%; in the experiment with MCF7 breast, 101%; with HCT-116 colon, 95.4%. Further, the growth in the experiment with HCC-2998 colon is 119%; in the experiment with KM12 colon, 93.5%.
As for `Nc1nc(N)c2cc(NCc3ccc(Cl)c(Cl)c3)ccc2n1`, the growth is -81.3% (active) with T-47D breast; 46.3% with BT-549 breast; -68.1% (active) in the experiment with MDA-MB-435 melanoma; -77.4% (active) in the experiment on SW-620 colon; -72.8% (active) in the experiment with MCF7 breast; -88.2% (active) in the experiment with HCT-116 colon. The growth was -85.9% (active) in the experiment on HCC-2998 colon and -94.4% (active) in the experiment on KM12 colon.
As for `COc1cccc(-c2nc3sccn3c2-c2ccnc(NCCN3CCCN(C)S3(=O)=O)n2)c1`, the growth with T-47D breast was 72.4%; with BT-549 breast, 100%; in the experiment with MDA-MB-435 melanoma, 57.7%; in the experiment on SW-620 colon, 131%; in the experiment with MCF7 breast, 106%; in the experiment with HCT-116 colon it was 78.1%. The growth in the experiment on HCC-2998 colon is 114%; with KM12 colon, 100%.
For the compound `CC1OC(n2c3ccccc3c3c4c(c5c6ccccc6[nH]c5c32)C(=O)N(CCN[C@H]2CCC[C@@H]2N)C4=O)CC(O)C1O` (some centres not stated), the growth was 29% in the experiment on T-47D breast; 46.9% with BT-549 breast; 29.2% with MDA-MB-435 melanoma; 17.4% in the experiment on SW-620 colon; 6.49% (active) in the experiment on MCF7 breast; 24.6% in the experiment on HCT-116 colon. Further, the growth was 17% in the experiment with HCC-2998 colon and 20.2% in the experiment with KM12 colon.
For the compound `COc1ccc2[nH]cc(C3(c4c[nH]c5ccc(OC)cc45)C(=O)Nc4ccc(Cl)cc43)c2c1`, the growth was 76.4% in the experiment on T-47D breast; 93.7% in the experiment with BT-549 breast; 23.3% in the experiment on MDA-MB-435 melanoma; 30% in the experiment on SW-620 colon; 61.7% in the experiment on MCF7 breast; 64.3% in the experiment on HCT-116 colon. Also, the growth in the experiment on HCC-2998 colon is 58%; in the experiment with KM12 colon it was 14.8%.
Turning to `O=S1(=O)NCCN1CCNc1nccc(-c2c(-c3cccc(O)c3)nc3sccn23)n1`, the growth in the experiment with T-47D breast was 106%; in the experiment with BT-549 breast, 135%; in the experiment with MDA-MB-435 melanoma, 34.7%; in the experiment on SW-620 colon, 127%; with MCF7 breast, 103%; in the experiment with HCT-116 colon, 97.8%. The growth was 113% in the experiment on HCC-2998 colon and 108% in the experiment with KM12 colon.
Consider `COc1nccc2c(Sc3ccccc3)nc(N)nc12`, for which the growth with T-47D breast was 107%; in the experiment with BT-549 breast it was 85.9%; in the experiment with MDA-MB-435 melanoma, 110%; in the experiment with SW-620 colon, 109%; in the experiment on MCF7 breast, 91.9%; in the experiment with HCT-116 colon, 97.6%. The growth in the experiment on HCC-2998 colon was 106%; in the experiment with KM12 colon it was 113%.
Turning to `COC(=O)[C@H](Cc1cn(C)cn1)NC(=O)[C@H](CC(C)C)NC(=O)Nc1cc(C(F)(F)F)cc(C(F)(F)F)c1`, the growth is -64.9% [100 µM] (active) in the experiment on T-47D breast; -95.6% [100 µM] (active) in the experiment on BT-549 breast; -97.1% [100 µM] (active) in the experiment on MDA-MB-435 melanoma; -43.6% [100 µM] (active) with SW-620 colon; -86.5% [100 µM] (active) with MCF7 breast; -98% [100 µM] (active) with HCT-116 colon. The values for the growth with HCC-2998 colon and with KM12 colon were -90.3% [100 µM] (active) and -95.4% [100 µM] (active), respectively.
As for `CSc1ccc(/C=C2\C=C(CC(=O)NCc3ccc(C(=O)c4ccccc4)cc3)c3cc(F)ccc32)cc1`, the growth with T-47D breast was 31.6%; with BT-549 breast, 25.7%; in the experiment on MDA-MB-435 melanoma it was -47.8% (active); in the experiment on SW-620 colon, 9.98% (active); in the experiment on MCF7 breast, -2.9% (active); with HCT-116 colon, -28% (active). Besides, the growth in the experiment with HCC-2998 colon is -0.5% (active); in the experiment with KM12 colon, -61.4% (active).
